# PubChem BioAssay AID602188 (Broad Institute, 2012)
# Results with a measured potency or affinity are listed apart. Records with an inconclusive call do not appear. A number with no mark means an inactive call.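 How the source made its calls: active means compounds whose fitted curve lowers viable cell signal, with half-maximal concentration at most twice the top tested dose; inconclusive means flat curve showing 30 to 70% toxicity, or poor fit; inactive means the rest.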
# Assay: mammalian cell viability loss – Alamar Blue, dry powder, cytotoxicity control for antifungal single agent project, dose response (AID 602188)
# Conditions: NIH-3T3 fibroblast viability, Alamar Blue fluorescence, 48 h; series mostly up to 26 µM; activity change, negative = toxicity: at the top concentration
row,SMILES,"activity change, negative = toxicity [%]"
1,O=C(Nc1nc(-c2ccc3c(c2)CCCC3)cs1)c1ccccc1,-19.8
2,O=C(Nc1nc(-c2ccccc2)cs1)c1ccc(Br)s1,-12.8
3,CCOC(=O)N1C(=O)C2(CCCCC2)N(c2ccc(C)cc2)C1=S,-30.9
4,NC(=O)c1cccc(C(=O)Nc2nc(-c3ccc4c(c3)CCCC4)cs2)c1,1.26
